This excerpt belongs to a sample that is enriched for hits.
KDM5B inhibitor: Primary screen for KDM5B Histone Demethylases FDH-coupled qHTS; actives 2.6% (n = 220,000); Potency, µM (highest dose often 57.7 µM), actives largely listed as inhibitors; KDM5B demethylase, FDH-coupled NADH fluorescence (FDH is formaldehyde dehydrogenase); Lysine-specific demethylase 5B (Homo sapiens), Q9UGL1; active means well fitted inhibition curve with a large enough effect; further: 0% is about no effect; nearly all actives have a fitted effect of over 70% in size
Target sequence (Q9UGL1 whole entry, looked up): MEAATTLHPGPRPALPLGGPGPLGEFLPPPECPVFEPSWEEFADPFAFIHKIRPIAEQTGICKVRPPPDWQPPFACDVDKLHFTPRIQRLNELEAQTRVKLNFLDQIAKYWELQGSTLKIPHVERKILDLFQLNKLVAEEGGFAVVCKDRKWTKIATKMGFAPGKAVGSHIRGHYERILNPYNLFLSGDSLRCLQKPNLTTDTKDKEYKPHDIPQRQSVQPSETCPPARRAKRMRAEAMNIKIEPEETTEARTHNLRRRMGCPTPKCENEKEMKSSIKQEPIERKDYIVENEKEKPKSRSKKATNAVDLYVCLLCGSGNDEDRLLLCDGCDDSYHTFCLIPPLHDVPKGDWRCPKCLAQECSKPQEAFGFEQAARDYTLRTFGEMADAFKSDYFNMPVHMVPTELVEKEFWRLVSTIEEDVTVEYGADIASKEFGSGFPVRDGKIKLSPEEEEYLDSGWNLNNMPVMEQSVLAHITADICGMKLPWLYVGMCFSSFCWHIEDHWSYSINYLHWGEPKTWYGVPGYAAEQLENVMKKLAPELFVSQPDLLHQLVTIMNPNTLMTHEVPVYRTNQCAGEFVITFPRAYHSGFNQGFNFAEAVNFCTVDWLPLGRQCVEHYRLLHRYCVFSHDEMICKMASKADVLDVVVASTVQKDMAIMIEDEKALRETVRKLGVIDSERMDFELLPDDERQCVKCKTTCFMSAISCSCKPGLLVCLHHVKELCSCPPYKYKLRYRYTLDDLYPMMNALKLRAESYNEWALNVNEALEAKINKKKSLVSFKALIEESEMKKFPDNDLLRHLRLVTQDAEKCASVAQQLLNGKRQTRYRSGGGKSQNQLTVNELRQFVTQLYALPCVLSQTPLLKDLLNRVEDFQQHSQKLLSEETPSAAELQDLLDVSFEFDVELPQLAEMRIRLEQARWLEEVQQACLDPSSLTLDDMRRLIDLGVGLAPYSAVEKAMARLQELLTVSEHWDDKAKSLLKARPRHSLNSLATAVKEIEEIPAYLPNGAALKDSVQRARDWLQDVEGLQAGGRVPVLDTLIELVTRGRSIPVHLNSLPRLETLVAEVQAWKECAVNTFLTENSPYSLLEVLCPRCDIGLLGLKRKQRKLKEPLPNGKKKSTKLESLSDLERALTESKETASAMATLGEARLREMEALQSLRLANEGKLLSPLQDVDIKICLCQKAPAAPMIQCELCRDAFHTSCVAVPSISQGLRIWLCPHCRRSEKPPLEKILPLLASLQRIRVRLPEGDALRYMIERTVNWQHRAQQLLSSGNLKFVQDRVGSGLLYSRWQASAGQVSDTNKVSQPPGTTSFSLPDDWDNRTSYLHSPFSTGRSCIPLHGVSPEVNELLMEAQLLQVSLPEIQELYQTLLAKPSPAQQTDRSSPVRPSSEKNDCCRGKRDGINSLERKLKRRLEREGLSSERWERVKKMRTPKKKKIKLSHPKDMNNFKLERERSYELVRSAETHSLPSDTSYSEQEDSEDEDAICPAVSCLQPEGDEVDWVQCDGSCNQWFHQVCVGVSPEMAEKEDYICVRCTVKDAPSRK
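qHTS format, multiple compound concentrations. Buffer 50 mM HEPES pH 7.5/0.01% Tween-20; 200 nM KDM5BΔAP final; 10 min compound preincubation; substrate-mix levels 12.5 µM peptide, 25 µM α-KG, 0.25 mM NAD⁺; 30 min RT; ΔRFU.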
* marks the source's active call; other numbers are inactive results. Potency means the concentration at half of the fitted maximal effect.

What do the screens show for `COCc1ccc(C(=O)NCC2COc3cc(OC)ccc3C2)o1` (centres undefined)?
KDM5B inhibitor: inactive

Results for COc1cccc(NC(=O)N2CC[C@H]3CC(=O)N(c4ccccc4)CC[C@H]3C2)c1 ?
KDM5B inhibitor: inactive

What do the screens show for `CN(C)CCNCc1ccc2c(c1)OCO2`?
KDM5B inhibitor: inactive

Results for COc1ccc(C2=NOC(Cn3c(=O)c4c(ncn4C)n(C)c3=O)C2)c(OC)c1 (centres undefined) ?
KDM5B inhibitor: inactive

What do the screens show for `Cc1ccc(C(=O)NCc2nnc3cc(-c4nc(C)no4)ccn23)cc1`?
KDM5B inhibitor: 11µM*

What do the screens show for `Cn1nnnc1C1CCCN(C(=O)C2CCCC2)C1` (centres undefined)?
KDM5B inhibitor: 28µM*

Results for COc1cc(OC)c(OC)cc1CC1C(=O)Nc2ccc(Br)cc21 (centres undefined) ?
KDM5B inhibitor: inactive

How did CC(=O)N1CCN([C@H]2[C@@H]3OC[C@@H](O3)[C@@H](NCc3ccccc3O)[C@@H]2O)CC1 do in these assays?
KDM5B inhibitor: inactive

What do the screens show for `CCN(CC(=O)N(C)C)C(=O)Cn1c(C)c(Br)c2ccccc21`?
KDM5B inhibitor: inactive

How did COc1cccc(N2CC(NC(=O)Nc3nc4c(C)cccc4s3)CC2=O)c1 (centres undefined) do in these assays?
KDM5B inhibitor: inactive

How did CCCN1C(SCC(=O)Nc2c(C)cccc2C)=NS(=O)(=O)c2ccccc21 do in these assays?
KDM5B inhibitor: inactive

How did Fc1cc(F)cc(Cc2nc3nccc(-c4ccncc4)n3n2)c1 do in these assays?
KDM5B inhibitor: inactive

What do the screens show for `O=C(NC1CCCCCC1)c1ccc2c(c1)sc1nc(-c3ccc(F)cc3)cn12`?
KDM5B inhibitor: inactive

Results for COCCn1c(SCc2ccc(Cl)cc2)nnc1-c1ccncc1 ?
KDM5B inhibitor: inactive

What do the screens show for `O=S(=O)(/C=C/c1ccccc1)NCc1nc2ccccc2s1`?
KDM5B inhibitor: inactive

Results for CCCn1nc(C(=O)N2CCN(c3ccccn3)CC2)c2ccccc2c1=O ?
KDM5B inhibitor: inactive

Results for CC(C)c1nccn1CCCNC(=O)c1ccc(N2CCCC(CO)C2)nc1 (centres undefined) ?
KDM5B inhibitor: inactive

Results for Cc1ccc(C#N)c(N2CCC3(CC2)CC(c2ccccc2)C(=O)N3C)n1 (centres undefined) ?
KDM5B inhibitor: 28µM*

What do the screens show for `O=C1Nc2ccccc2CN(Cc2ccc(F)cc2)C12CCNCC2`?
KDM5B inhibitor: 45µM*

Results for CCC(CC)NC(=O)c1cc(C(C)C)nc2c1cnn2C(C)C ?
KDM5B inhibitor: inactive

What do the screens show for `c1coc(-c2noc(CN3CCCC3c3nc(-c4ccncc4)no3)n2)c1` (centres undefined)?
KDM5B inhibitor: inactive

Results for COc1ccc(-c2cc(C)no2)cc1S(=O)(=O)CCC(=O)Nc1cccc(Cl)c1 ?
KDM5B inhibitor: inactive

How did O=C(O)c1cc(I)ccc1Br do in these assays?
KDM5B inhibitor: inactive

Results for COCCNc1cc(-c2noc([C@@H]3CCCN3C3CCN(C(C)=O)CC3)n2)ccn1 ?
KDM5B inhibitor: 40µM*

Results for O=C(Nc1ccc(F)c(S(=O)(=O)N2CCOCC2)c1)C(Sc1ccccc1)c1ccccc1 (centres undefined) ?
KDM5B inhibitor: inactive

How did COc1ccccc1N1CCCc2ncc(C(=O)N3CCC[C@@H]3c3ccc(F)cc3)cc21 do in these assays?
KDM5B inhibitor: inactive

Results for N#Cc1ccc(Cc2cnc(NC(=O)c3ccc(Cl)o3)s2)c(C(F)(F)F)c1 ?
KDM5B inhibitor: inactive

Results for O=C(O)c1cc(-c2ccc[nH]2)nc2ccccc12 ?
KDM5B inhibitor: inactive

How did CCN(CC)C(=O)c1c(NC(=O)c2ccccc2F)sc2c1CCC(C)C2 (centres undefined) do in these assays?
KDM5B inhibitor: inactive

Results for COCCNc1ncnc2c1CN(C1CCNC1)C(=O)CN2C (centres undefined) ?
KDM5B inhibitor: inactive

Results for Cn1ncc2c(-c3ccc([S+](C)(=O)[O-])cc3)cc(C(=O)NCc3ccc(F)cc3)nc21 ?
KDM5B inhibitor: 79µM*

How did O=C(c1ccc2ccccc2n1)N1CCC(C(=O)N2CCCCCC2)CC1 do in these assays?
KDM5B inhibitor: inactive

Results for Cc1ccc(CN2CCC(CNC(=O)Nc3cccc(C(F)(F)F)c3)CC2)cc1 ?
KDM5B inhibitor: inactive

What do the screens show for `CN1CCOc2nc(-c3cccc(OC(F)(F)F)c3)ncc2C1=O`?
KDM5B inhibitor: inactive

Results for COc1ccc(-c2cc(-c3ccc4cn[nH]c4c3)cn3cncc23)cn1 ?
KDM5B inhibitor: 10µM*

Results for Cc1cc(/C=C/c2nc3ccccc3s2)cc(C)c1O ?
KDM5B inhibitor: inactive

How did Cc1ccc(C(=O)NCCn2cccc2-c2nc(-c3ccccc3)no2)cc1 do in these assays?
KDM5B inhibitor: inactive
